Source: PubChem BioAssay
Pf growth 96h = Primary qHTS for delayed death inhibitors of the malarial parasite plastid, 96 hour incubation | P. falciparum luciferase reporter growth, 96 h | Potency, µM (top dose mostly 28.7 µM), without a hit: at the top dose activity change, negative = inhibition, most hits filed as inhibitors | 320,000 compounds, 6.9% hits; note: potency is the fitted concentration of half-maximal effect
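Plates of compound plus infected erythrocytes (2% hematocrit, 0.05% parasitemia final) incubate 96 hours, 37 C, 5% CO2. Detection reagent added; reduced luminescence from the parasites' luciferase reporter flags inhibition.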
HCV inh = qHTS Assay for Inhibitors of Hepatitis C Virus (HCV); Huh7.5.1 HCVcc-Cre infection, luciferase reporter, 44 h; Potency, µM (highest dose often 41.8 µM), without a hit: at the top dose activity change, negative = inhibition, actives largely listed as inhibitors; 340,000 compounds, 3.4% hits; AID 651820, 2012; note: potency is the fitted concentration of half-maximal effect
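Antiviral activity was scored by luciferase reporter output from cells infected with HCVcc-Cre (~0.5 moi) in presence of compound, 44 h infection period, cells seeded 1,000/well 4 h prior.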
Pf growth 48h = Primary qHTS for delayed death inhibitors of the malarial parasite plastid, 48 hour incubation. Potency, µM (top dose mostly 28.7 µM), for inactives: at the highest dose activity change, negative = inhibition, usual class: inhibitors. P. falciparum luciferase growth in erythrocytes, 48 h. 310,000 compounds, 5.9% hits; note: potency is the fitted concentration of half-maximal effect
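Compounds are pin-transferred into medium, infected erythrocytes (2% hematocrit, 0.1% parasitemia final) are added, and plates sit one parasite generation at 37 C in 5% CO2. Detection reagent is then added and luminescence measured.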
MARV entry inh = qHTS for inhibitors of binding or entry into cells for Marburg Virus | Potency, µM (top dose mostly 37.8 µM), inactives show at the highest dose activity change, negative = inhibition, most hits filed as inhibitors | 300,000 compounds, 1.8% hits | Marburg virus pseudotyped entry inhibition, cell reporter; calls by dose curve; tested in HEK293 cells; note: potency is the fitted concentration of half-maximal effect
Lassa entry inh = qHTS for Inhibitors of binding or entry into cells for Lassa Virus; Lassa virus pseudotype entry inhibition, cell reporter; Potency, µM (series often up to 37.9 µM), inactives show at the top dose activity change, negative = inhibition, usual class: inhibitors; 300,000 compounds, 1.2% hits; AID 540256, 2011; calls by dose curve; tested in HEK293 cells; note: potency is the fitted concentration of half-maximal effect; nearly all actives have a fitted effect of over 50% in size
HCMV antiviral = qHTS Assay for inhibitors of the human cytomegalovirus (HCMV); HFF cells, HCMV-luciferase reporter, 72 h; active compounds read low; activity change, negative = inhibition, % at 57.5 µM; 410,000 compounds, 4.5% hits; in the data active = activity change below about -60%; inconclusive = no clear call, values can overlap the other calls; inactive = above about -39%
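Screen run at 2 compound doses on HFFs infected with reporter HCMV, MOI 1 PFU/cell. Luciferase activity from cell lysates at 72 h post infection gave inhibition relative to buffer-only and Salinomycin wells.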
* = called active by the depositor; ? = inconclusive; nt = no result shown; [ ] = another dose, or the depositor's remark. Hits are enriched below; roughly 14% of the tested compounds scored in any of these assays. Unless noted, calls come from the whole dose curve; as a rule, active = well fitted inhibition curve with a large enough effect; inconclusive = small, poorly fitted or top-dose-only effect, or another doubt; inactive = no such curve, though single readings can be large or run the other way. % is set by controls: 0 for no effect and ±100 for the full control effect.

SMILES | Pf growth 96h | HCV inh | Pf growth 48h | MARV entry inh | Lassa entry inh | HCMV antiviral
CCCCCc1c2c(cc(O)c1C(=O)O)OC(=O)c1c(cc(OC)cc1C(=O)CCCC)O2 | 30.1% | 7.9% | 0.0% | nt | nt | nt
C/C(=N\Nc1ccc(C)c(Cl)c1)c1cccnc1 | -4.1% | -3.4% | ? | nt | nt | 15.2
COc1ccc(OC)c(C(O)c2ncc(-c3ccc(C(F)(F)F)cc3)[nH]2)c1 (stereo not drawn) | nt | nt | nt | nt | nt | -12.3
Cc1ccccc1NC(=O)CSCn1nnc2c(=O)[nH]c(Cc3ccc(F)cc3)nc21 | nt | nt | nt | -19.3%[46.1 µM] | 15.8%[46.1 µM] | 6.9
O=C(NC1(C(F)(F)F)NC(=O)N(Cc2ccccc2)C1=O)c1cccnc1 (stereo not drawn) | 2.94µM* | -3.1% | nt | 4.0% | 16.6% | 7.6
CC(C)(C)OC(=O)N1CCC(c2c(C(=O)N3CCN(Cc4ccccc4)CC3)cnn2-c2cccc(Cl)c2)CC1 | nt | nt | nt | nt | ? | 11.3
COc1cc(NC(=O)Cn2c(=O)n(CC(=O)NCCc3ccc(OC)c(OC)c3)c(=O)c3sccc32)cc(OC)c1 | nt | nt | nt | -20.0%[46.1 µM] | 1.8%[46.1 µM] | ?
CC1CCN(c2nc(-c3ccc(C(C)(C)C)cc3)nc3ccccc23)CC1 | nt | nt | nt | nt | 16.3%[46.1 µM] | 17.8
O=C(NCc1ccco1)c1cnn2c(C(F)(F)F)cc(-c3cccs3)nc12 | 9.28µM* | -14.9% | ? | -5.1% | 1.1% | 79.1
O=C(NCCc1ccccc1)C1CC(=O)N(C2CCCCCC2)C1 (stereo not drawn) | -4.1% | 16.8% | 5.1% | -7.4% | 22.0% | 27.2
CC1(C(=O)NCc2ccc(C(F)(F)F)cc2)CCN1Cc1ccc(-c2ccccc2)o1 (stereo not drawn) | nt | nt | nt | nt | nt | 8.8
O=[N+]([O-])c1ccc(-c2nc(-c3ccc(F)cc3)c(-c3ccncc3)[nH]2)cc1 | nt | nt | nt | 8.2µM* | ? | nt
CCc1ccc(C2c3c(-c4ccccc4O)n[nH]c3C(=O)N2Cc2ccncc2)cc1 (stereo not drawn) | nt | nt | nt | ? | ? | -19.7
C[C@H](NC(=O)c1ccco1)C(=O)NNC(=O)c1ccc(F)cc1 | nt | 14.6% | nt | -0.9%[46.1 µM] | -3.0%[46.1 µM] | -5.1
CCCC(CCC)C(=O)Nc1ccc2c(c1)N(C(=O)CN1CCN(C)CC1)c1ccccc1CC2 | -6.0% | ? | 5.22µM* | ? | ? | -16.9
CCc1cccc(NC(=O)COC(=O)C2COc3ccccc3O2)c1 (stereo not drawn) | nt | nt | nt | nt | nt | -3.1
COc1cc(OC)c(C2=Nc3ccc(Br)cc3C(c3ccccc3)N2CC(=O)NN)cc1OC (stereo not drawn) | ? | -5.6% | ? | nt | nt | -67.6*
O=C(NC(Cc1ccccc1)c1nc2ccccc2[nH]1)c1ccc(Cl)c([N+](=O)[O-])c1 (stereo not drawn) | ? | ? | -19.4% | ? | -20.4% | 26.1
CCOCCCNC(=O)C1CCN(c2cc(C)nc3c(-c4ccc(OC)c(OC)c4)c(C)nn23)CC1 | -4.0% | 11.2µM* | 4.15µM* | -24.3% | -12.0% | -6.0
CC(=O)Nc1ccc(OCC(O)CNC(C)C)cc1 (stereo not drawn) | -15.8% | 20.1% | 6.1% | nt | nt | -17.6
CSc1cccc(NC(=O)c2nnn(Cc3ccccc3)c2N)c1 | 16.6% | ? | 9.28µM* | -5.3% | -1.8% | 9.9
O=C(NCc1ccccc1)C(c1ccc(F)cc1)N(C(=O)c1csnn1)c1ccccc1 (stereo not drawn) | 7.3% | 12.2% | -17.7% | -8.3%[46.1 µM] | -0.6% | -27.0
COc1ccc(N(CC(=O)NCCSc2ccccn2)S(=O)(=O)c2ccc(C)cc2)cc1OC | ? | -14.6% | ? | -21.6%[46.1 µM] | -11.3%[46.1 µM] | -60.3*
Cc1c(/C=N/NC(=O)c2ccccc2O)c2ccccn2c1C(=O)c1ccc(F)cc1 | ? | ? | 8.28µM* | 11.2µM* | ? | -19.2
COc1cccc(/C=N/NC(=O)COc2cccc3cccnc23)c1O | 1.3% | ? | ? | ? | ? | -6.0
Cc1cc(OCCOCCNCc2ccccc2)ccc1C(C)C | 7.38µM* | -17.0% | ? | nt | nt | -8.7
CCOC(=O)c1cc(-c2ccccc2)sc1NC(=O)CSc1nncs1 | -11.1% | ? | 16.4% | -23.1% | 6.0% | 35.6
